Laboratory results from the supplement of paper PMC12669032.
Unmarked numbers belong to inactive results.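 The calls were made as follows: active = AUC reduced over 20% with Padj below 0.05 in at least 2 of 3 replicates; inactive = otherwise.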

Columns and labels:
Test in all cases: growth AUC relative to DMSO control (median of replicates) (fraction); higher = more growth (less inhibition), active = hit call of the paper
Details in all cases: 20 µM; 24 h
Akkermansia muciniphila = system: Akkermansia muciniphila
In short: (§1)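 Hourly OD600 readings over 24 h tracked anaerobic gut bacterial monocultures grown at 37 °C in mGAM from OD600 0.05 with 20 µM compound (1% DMSO). After the minimum OD was set to 0, area under the growth curve was normalised to the plate median of solvent-only wells, or to row and column medians on the industrial chemical plate. Values are medians of three biological replicates grown on separate days.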

Bacteroides caccae = system: Bacteroides caccae
In short: as §1

Bacteroides clarus = system: Bacteroides clarus
In short: as §1

Bacteroides dorei = system: Bacteroides dorei
In short: as §1

Bacteroides stercoris = system: Bacteroides stercoris
In short: as §1

[1] = system: Bacteroides thetaiotaomicron
In short: as §1

Bacteroides uniformis = system: Bacteroides uniformis
In short: as §1

[2] = system: Bifidobacterium longum subsp. longum
In short: as §1

Clostridium difficile = system: Clostridium difficile
In short: as §1

Collinsella aerofaciens = system: Collinsella aerofaciens
In short: as §1

Coprococcus comes = system: Coprococcus comes
In short: as §1

Escherichia coli ED1a = system: Escherichia coli ED1a
In short: as §1

Escherichia coli IAI1 = system: Escherichia coli IAI1
In short: as §1

Eubacterium rectale = system: Eubacterium rectale
In short: as §1

[3] = system: Fusobacterium nucleatum subsp. animalis
In short: as §1

Lactobacillus gasseri = system: Lactobacillus gasseri
In short: as §1

Lactobacillus paracasei = system: Lactobacillus paracasei
In short: as §1

Odoribacter splanchnicus = system: Odoribacter splanchnicus
In short: as §1

[4] = system: Parabacteroides distasonis
In short: as §1

Parabacteroides merdae = system: Parabacteroides merdae
In short: as §1

CCNc1nc(NC(C)C)nc(OC)n1
growth AUC (Akkermansia muciniphila): 1.15 | growth AUC (Bacteroides caccae): 0.971 | growth AUC (Bacteroides clarus): 1.02 | growth AUC (Bacteroides dorei): 0.941 | growth AUC (Bacteroides stercoris): 1.03 | growth AUC [1]: 1 | growth AUC (Bacteroides uniformis): 0.969 | growth AUC [2]: 1.01 | growth AUC (Clostridium difficile): 0.981 | growth AUC (Collinsella aerofaciens): 0.962 | growth AUC (Coprococcus comes): 1.02 | growth AUC (Escherichia coli ED1a): 1 | growth AUC (Escherichia coli IAI1): 0.999 | growth AUC (Eubacterium rectale): 1.05 | growth AUC [3]: 1.05 | growth AUC (Lactobacillus gasseri): 0.911 | growth AUC (Lactobacillus paracasei): 0.969 | growth AUC (Odoribacter splanchnicus): 1.01 | growth AUC [4]: 0.922 | growth AUC (Parabacteroides merdae): 0.982

CNC(=O)Oc1cc(C)c(SC)c(C)c1
growth AUC (Akkermansia muciniphila): 1.07 | growth AUC (Bacteroides caccae): 0.934 | growth AUC (Bacteroides clarus): 1 | growth AUC (Bacteroides dorei): 0.971 | growth AUC (Bacteroides stercoris): 0.912 | growth AUC [1]: 1.01 | growth AUC (Bacteroides uniformis): 0.989 | growth AUC [2]: 1.34 | growth AUC (Clostridium difficile): 1.01 | growth AUC (Collinsella aerofaciens): 0.934 | growth AUC (Coprococcus comes): 1.01 | growth AUC (Escherichia coli ED1a): 0.987 | growth AUC (Escherichia coli IAI1): 0.967 | growth AUC (Eubacterium rectale): 0.982 | growth AUC [3]: 0.984 | growth AUC (Lactobacillus gasseri): 0.883 | growth AUC (Lactobacillus paracasei): 0.931 | growth AUC (Odoribacter splanchnicus): 1.11 | growth AUC [4]: 1.02 | growth AUC (Parabacteroides merdae): 0.912

CC(C)CC(C)c1sccc1NC(=O)c1cn(C)nc1C(F)(F)F (stereo not given)
growth AUC (Akkermansia muciniphila): 0.99 | growth AUC (Bacteroides caccae): 0.967 | growth AUC (Bacteroides clarus): 0.94 | growth AUC (Bacteroides dorei): 1.02 | growth AUC (Bacteroides stercoris): 1.07 | growth AUC [1]: 0.938 | growth AUC (Bacteroides uniformis): 0.942 | growth AUC [2]: 1.02 | growth AUC (Clostridium difficile): 1 | growth AUC (Collinsella aerofaciens): 0.99 | growth AUC (Coprococcus comes): 0.984 | growth AUC (Escherichia coli ED1a): 0.998 | growth AUC (Escherichia coli IAI1): 0.946 | growth AUC (Eubacterium rectale): 1.01 | growth AUC [3]: 1.04 | growth AUC (Lactobacillus gasseri): 0.945 | growth AUC (Lactobacillus paracasei): 1.02 | growth AUC (Odoribacter splanchnicus): 0.782 | growth AUC [4]: 0.856 | growth AUC (Parabacteroides merdae): 0.977

Oc1ccc(C(c2ccc(O)cc2)(C(F)(F)F)C(F)(F)F)cc1
growth AUC (Akkermansia muciniphila): 1.03 | growth AUC (Bacteroides caccae): 0.63 (active) | growth AUC (Bacteroides clarus): 0.464 (active) | growth AUC (Bacteroides dorei): 0.154 (active) | growth AUC (Bacteroides stercoris): 0.0109 (active) | growth AUC [1]: 0.679 (active) | growth AUC (Bacteroides uniformis): 0.686 (active) | growth AUC [2]: 0.924 | growth AUC (Clostridium difficile): 0.966 | growth AUC (Collinsella aerofaciens): 0.894 | growth AUC (Coprococcus comes): 1.06 | growth AUC (Escherichia coli ED1a): 0.969 | growth AUC (Escherichia coli IAI1): 1 | growth AUC (Eubacterium rectale): 0.792 (active) | growth AUC [3]: 0.595 (active) | growth AUC (Lactobacillus gasseri): 0.577 | growth AUC (Lactobacillus paracasei): 0.727 | growth AUC (Odoribacter splanchnicus): 0.0871 (active) | growth AUC [4]: 0.0433 (active) | growth AUC (Parabacteroides merdae): 0.515 (active)

N#CN=C1SCCN1Cc1ccc(Cl)nc1
growth AUC (Akkermansia muciniphila): 0.871 | growth AUC (Bacteroides caccae): 1 | growth AUC (Bacteroides clarus): 1 | growth AUC (Bacteroides dorei): 0.967 | growth AUC (Bacteroides stercoris): 1.22 | growth AUC [1]: 0.999 | growth AUC (Bacteroides uniformis): 0.991 | growth AUC [2]: 1.04 | growth AUC (Clostridium difficile): 1.02 | growth AUC (Collinsella aerofaciens): 0.98 | growth AUC (Coprococcus comes): 1.04 | growth AUC (Escherichia coli ED1a): 0.966 | growth AUC (Escherichia coli IAI1): 0.996 | growth AUC (Eubacterium rectale): 0.979 | growth AUC [3]: 1.11 | growth AUC (Lactobacillus gasseri): 1.03 | growth AUC (Lactobacillus paracasei): 0.963 | growth AUC (Odoribacter splanchnicus): 1.02 | growth AUC [4]: 1.03 | growth AUC (Parabacteroides merdae): 1.01

CNC(=O)Oc1cccc2c1OC(C)(C)C2
growth AUC (Akkermansia muciniphila): 1.1 | growth AUC (Bacteroides caccae): 0.964 | growth AUC (Bacteroides clarus): 1.01 | growth AUC (Bacteroides dorei): 0.999 | growth AUC (Bacteroides stercoris): 1.02 | growth AUC [1]: 0.998 | growth AUC (Bacteroides uniformis): 1 | growth AUC [2]: 0.996 | growth AUC (Clostridium difficile): 1 | growth AUC (Collinsella aerofaciens): 1.04 | growth AUC (Coprococcus comes): 1.02 | growth AUC (Escherichia coli ED1a): 1.04 | growth AUC (Escherichia coli IAI1): 0.985 | growth AUC (Eubacterium rectale): 1.02 | growth AUC [3]: 1.07 | growth AUC (Lactobacillus gasseri): 0.946 | growth AUC (Lactobacillus paracasei): 0.994 | growth AUC (Odoribacter splanchnicus): 1.06 | growth AUC [4]: 0.992 | growth AUC (Parabacteroides merdae): 1

CNC(=O)CSP(=O)(OC)OC
growth AUC (Akkermansia muciniphila): 1.07 | growth AUC (Bacteroides caccae): 1.03 | growth AUC (Bacteroides clarus): 1.02 | growth AUC (Bacteroides dorei): 1.03 | growth AUC (Bacteroides stercoris): 1.04 | growth AUC [1]: 0.997 | growth AUC (Bacteroides uniformis): 1.01 | growth AUC [2]: 1.06 | growth AUC (Clostridium difficile): 1.03 | growth AUC (Collinsella aerofaciens): 1.03 | growth AUC (Coprococcus comes): 1.04 | growth AUC (Escherichia coli ED1a): 1.01 | growth AUC (Escherichia coli IAI1): 1.03 | growth AUC (Eubacterium rectale): 1.01 | growth AUC [3]: 1.04 | growth AUC (Lactobacillus gasseri): 1.06 | growth AUC (Lactobacillus paracasei): 1.05 | growth AUC (Odoribacter splanchnicus): 1.05 | growth AUC [4]: 1.02 | growth AUC (Parabacteroides merdae): 1.01

Oc1cccc2cccnc12
growth AUC (Akkermansia muciniphila): 0.981 | growth AUC (Bacteroides caccae): 0.994 | growth AUC (Bacteroides clarus): 1.01 | growth AUC (Bacteroides dorei): 0.993 | growth AUC (Bacteroides stercoris): 1.12 | growth AUC [1]: 0.984 | growth AUC (Bacteroides uniformis): 0.988 | growth AUC [2]: 1.14 | growth AUC (Clostridium difficile): 0.959 | growth AUC (Collinsella aerofaciens): 0.963 | growth AUC (Coprococcus comes): 0.928 | growth AUC (Escherichia coli ED1a): 0.987 | growth AUC (Escherichia coli IAI1): 0.982 | growth AUC (Eubacterium rectale): 0.904 | growth AUC [3]: 1.04 | growth AUC (Lactobacillus gasseri): 1.08 | growth AUC (Lactobacillus paracasei): 0.942 | growth AUC (Odoribacter splanchnicus): 1.02 | growth AUC [4]: 1 | growth AUC (Parabacteroides merdae): 0.993
